# Data taken from ChEMBL document CHEMBL5606460, “ASAP - DENV-2 NS2B-NS3 protease fluorescence single point” (2024).
# Hit rate of the full screen: of about 2,000 compounds, about 110 (5.5%) showed an effect of 50% or more. Shown is part of a subset that was picked to be rich in strong results.
# Target: Genome polyprotein (dengue virus type 2) (UniProt P29990)
# [1] = Thailand/16681/1984, Concentration 25.0 uM, Number of replicates 1.0
compound,measurement,setting,value
CNC(=O)c1ccccc1NS(=O)(=O)c1ccc(Oc2ccccc2Cl)cc1,inhibition,"Thailand/16681/1984, Concentration 49.5 uM, Number of replicates 2.0, Standard deviation 0.8338499147497574 %",0.494%
same,inhibition,"Thailand/16681/1984, Concentration 99.01 uM, Number of replicates 2.0, Standard deviation 3.066215993073902 %",-2.05%
same,inhibition,"Thailand/16681/1984, Concentration 198.0 uM, Number of replicates 2.0, Standard deviation 2.7475277663160753 %",-6.31%
CCc1cccc(S(=O)(=O)Nc2ccc(Cl)cc2C(=O)NC)c1,inhibition,"Thailand/16681/1984, Concentration 49.5 uM, Number of replicates 2.0, Standard deviation 0.31892086155653854 %",0.409%
same,inhibition,"Thailand/16681/1984, Concentration 99.01 uM, Number of replicates 2.0, Standard deviation 0.4824817381530084 %",0.666%
same,inhibition,"Thailand/16681/1984, Concentration 198.0 uM, Number of replicates 2.0, Standard deviation 0.7239504320191382 %",1.73%
O=C(c1cc(Cl)ccc1NS(=O)(=O)c1ccc(Oc2ccccc2Cl)cc1)N1CCC[C@H](O)C1,inhibition,"Thailand/16681/1984, Concentration 49.5 uM, Number of replicates 2.0, Standard deviation 1.2236693461292836 %",22.2%
same,inhibition,"Thailand/16681/1984, Concentration 99.01 uM, Number of replicates 2.0, Standard deviation 0.043163767671764885 %",86.9%
same,inhibition,"Thailand/16681/1984, Concentration 198.0 uM, Number of replicates 2.0, Standard deviation 0.0596286869236367 %",96.8%
O=C(c1cc(Cl)ccc1NS(=O)(=O)c1ccc(Oc2ccccc2Cl)cc1)N1CCCC1,inhibition,"Thailand/16681/1984, Concentration 49.5 uM, Number of replicates 2.0, Standard deviation 0.3065647121254482 %",37.4%
same,inhibition,"Thailand/16681/1984, Concentration 99.01 uM, Number of replicates 2.0, Standard deviation 0.3046576515240273 %",55.4%
same,inhibition,"Thailand/16681/1984, Concentration 198.0 uM, Number of replicates 2.0, Standard deviation 0.40716687929743567 %",69%
O=S(=O)(Nc1ccccc1)c1ccc(Oc2ccccc2Cl)cc1,inhibition,"Thailand/16681/1984, Concentration 49.5 uM, Number of replicates 2.0, Standard deviation 1.8105423163556815 %",1.05%
same,inhibition,"Thailand/16681/1984, Concentration 99.01 uM, Number of replicates 2.0, Standard deviation 1.556829309720985 %",2.93%
same,inhibition,"Thailand/16681/1984, Concentration 198.0 uM, Number of replicates 2.0, Standard deviation 1.335088080503107 %",5.83%
COC1CN(C(=O)c2cc(Cl)ccc2NS(=O)(=O)c2ccc(Oc3ccccc3Cl)cc2)C1,inhibition,"Thailand/16681/1984, Concentration 49.5 uM, Number of replicates 2.0, Standard deviation 0.43340110085934463 %",13.9%
same,inhibition,"Thailand/16681/1984, Concentration 99.01 uM, Number of replicates 2.0, Standard deviation 0.8668022017186893 %",27.6%
same,inhibition,"Thailand/16681/1984, Concentration 198.0 uM, Number of replicates 2.0, Standard deviation 1.1631532151634014 %",43.9%
Cc1nc(C2CCN(C(=O)c3ccn([C@H]4CCCNC4)n3)CC2)n[nH]1,inhibition,"Thailand/16681/1984, Concentration 49.5 uM, Number of replicates 2.0, Standard deviation 0.8219326667939915 %",-4.42%
same,inhibition,"Thailand/16681/1984, Concentration 99.01 uM, Number of replicates 2.0, Standard deviation 0.15240671313806178 %",-3.84%
same,inhibition,"Thailand/16681/1984, Concentration 198.0 uM, Number of replicates 2.0, Standard deviation 2.223365450237249 %",-4.59%
O=Cc1ccc(N2CCC(C(=O)NCCc3cccc(Br)c3)CC2)cc1,inhibition,[1],11.8%
O=Cc1ccc(N2CCC(C(=O)N3CC4C[C@H]5CC3C[C@H](C4)C5)CC2)cc1,inhibition,[1],14.5%
O=Cc1ccc(N2CCC(C(=O)Nc3ccccc3OCC(F)(F)F)CC2)cc1,inhibition,[1],13.4%
Cn1cc(CNC(=O)c2ccccc2[C@@H]2CCCCN2)cn1,inhibition,"Thailand/16681/1984, Concentration 49.5 uM, Number of replicates 2.0, Standard deviation 1.3250088302691205 %",-2.36%
same,inhibition,"Thailand/16681/1984, Concentration 99.01 uM, Number of replicates 2.0, Standard deviation 0.6184423716804828 %",-1.37%
same,inhibition,"Thailand/16681/1984, Concentration 198.0 uM, Number of replicates 2.0, Standard deviation 0.12536703369097324 %",-0.243%
Cc1cn(-c2cc(NC(=O)C3CCN(c4ccc(C=O)cc4)CC3)cc(C(F)(F)F)c2)cn1,inhibition,[1],12.1%
O=Cc1ccc(N2CCC(C(=O)N3CCC(c4nc5ccccc5s4)CC3)CC2)cc1,inhibition,[1],14.3%
Cn1cc(CNC(=O)c2ccccc2CN)cn1,inhibition,"Thailand/16681/1984, Concentration 49.5 uM, Number of replicates 2.0, Standard deviation 4.704758964680012 %",-1.53%
same,inhibition,"Thailand/16681/1984, Concentration 99.01 uM, Number of replicates 2.0, Standard deviation 3.3738585950449482 %",-6.84%
same,inhibition,"Thailand/16681/1984, Concentration 198.0 uM, Number of replicates 2.0, Standard deviation 1.4794083306984744 %",-5.39%
